Source: PubChem BioAssay
In the library only some 1.2% were active in any assay of this set; here they are far more common.
Anesthetic bind = binds horse apoferritin like a general anesthetic; P02791; apoferritin/1-aminoanthracene competitive binding, fluorescence; Potency, µM (highest dose often 77.5 µM), inactives show at the top dose activity change, negative = displacement, most hits filed as inhibitors; actives 0.074% (n = 350,000); AID 485281; note: potency is the fitted concentration of half-maximal effect; % is set by controls: 0 for no effect and ±100 for the full control effect; nearly all actives have a fitted effect of over 20% in size
Target sequence (P02791 2-175 limits assumed): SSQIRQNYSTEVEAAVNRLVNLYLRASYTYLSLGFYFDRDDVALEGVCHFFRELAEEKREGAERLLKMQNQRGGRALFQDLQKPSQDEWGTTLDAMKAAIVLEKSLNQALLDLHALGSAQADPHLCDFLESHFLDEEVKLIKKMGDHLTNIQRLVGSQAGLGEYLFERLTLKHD
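Concentration-response curves derived by four-parameter Hill fitting of normalized fluorescence, where compounds displaced 1-AMA from 10 uM horse apoferritin following a brief 10 min room-temperature incubation; propofol titration acted as positive control.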
IDH1 R132H inh = blocks human mutant IDH1 R132H enzyme | actives 0.093% (n = 390,000) | Potency, µM (titrated, usually from 76.6 µM), inactives show at the top dose activity change, negative = inhibition, actives largely listed as inhibitors | O75874 | IDH1-R132H enzyme, NADPH consumption, diaphorase/resazurin fluorescence | AID 602179; note: potency is the fitted concentration of half-maximal effect; % is set by controls: 0 for no effect and ±100 for the full control effect; nearly all actives have a fitted effect of over 65% in size
Target sequence (O75874 whole entry R132H, stated change not applied): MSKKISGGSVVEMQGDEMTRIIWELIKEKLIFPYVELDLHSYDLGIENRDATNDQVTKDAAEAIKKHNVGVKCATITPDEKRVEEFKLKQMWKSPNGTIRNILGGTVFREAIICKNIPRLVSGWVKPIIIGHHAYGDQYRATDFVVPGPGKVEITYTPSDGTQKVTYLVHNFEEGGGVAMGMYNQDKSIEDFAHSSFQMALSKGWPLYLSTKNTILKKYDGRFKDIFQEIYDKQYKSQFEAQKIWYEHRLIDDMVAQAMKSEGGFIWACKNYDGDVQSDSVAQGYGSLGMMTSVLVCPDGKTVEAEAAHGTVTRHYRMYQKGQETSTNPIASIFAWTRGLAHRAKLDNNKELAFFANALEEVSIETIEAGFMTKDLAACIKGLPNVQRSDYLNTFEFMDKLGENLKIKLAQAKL
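IDH1-R132H (0.5 ug/mL dispensed) in pH 7.5 Tris buffer was preincubated 30 min with compound, then given a substrate mix of 0.016 mM NADPH and 2 mM alpha-KG for 80 min at room temperature; remaining NADPH was read by diaphorase/resazurin fluorescence.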
KCNH2 3.1 inh = blocks the human KCNH2 3.1 channel isoform | U2OS KCNH2 3.1, thallium flux FluxOr; hits give low values | activity change, % (tested at about 1.8 µM) | actives 0.95% (n = 340,000) | AID 720553;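 active = maximum activity change below -70%; inconclusive = maximum activity change from -70% to -50%; inactive = maximum activity change above -50%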;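 note: thallium influx rate constant from kinetic fluorescence after stimulation buffer; % is set by controls: 0 for no effect and ±100 for the full control effect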
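U2OS cells transduced with KCNH2 3.1 mutant virus (1.77 x 10^8 /mL, 4 h), plated overnight at 37 C, loaded 45 min with FluxOr dye plus Red40 quencher. Thallium flux rate constant from kinetic reads after stimulation buffer, normalised to controls.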
S-ASM inh = human S-ASM enzyme inhibition; P17405; actives 0.006% (n = 340,000); Potency, µM (highest dose often 57.5 µM), for the others: top-dose activity change, negative = inhibition, hits mostly inhibitors; placental ASM, HMU-PC fluorogenic substrate, 60 min; note: potency is the fitted concentration of half-maximal effect
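Fluorogenic HMU-PC substrate (9 uM final) is turned over by placental ASM in 60 min at 37 C after a 10 min compound preincubation. Reaction ended by alkaline stop (pH 10), with fluorescence read at 386/447 nm.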
KCNH2 WT inh = inhibitors of human wildtype KCNH2 potassium channel; actives 0.37% (n = 340,000); AID 720551; activity change, % at 1.84 µM; Q12809; U2OS, BacMam KCNH2, thallium flux FluxOr; hits give low values;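 active = maximum activity change below -70%; inconclusive = maximum activity change between -70% and -50%; inactive = maximum activity change above -50%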; note: % is set by controls: 0 for no effect and ±100 for the full control effect
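U2OS cells were transduced with wild-type KCNH2 virus (2.03 x 10^8 / mL) for 4 h at room temperature, then cultured overnight at 37 C. Thallium flux was read with FluxOr dye. Rate constants were normalized to DMSO controls.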
* = called active by the depositor; i = inactive; ? = inconclusive; nt = not tested or not shown; [ ] = dose if it differs, or a comment. Unless noted, calls come from the whole dose curve; as a rule, active = well fitted inhibition curve with a large enough effect; inconclusive = small, poorly fitted or top-dose-only effect; inactive = no such curve, though single readings can be large or run the other way.

SMILES | Anesthetic bind | IDH1 R132H inh | KCNH2 3.1 inh | S-ASM inh | KCNH2 WT inh
Cc1ccc(NC(=O)Nc2ccc3c(c2)nc(C)n3C)cc1 | -17% | 3% | nt | 3% | 4
COc1cc2oc3ccccc3c2cc1N(CC(=O)N(C)C)S(=O)(=O)c1ccccc1 | 0% | 4% | -84* | -13% | 17
O=C(c1cc(-c2cccc(Cl)c2)on1)N1CCCC1 | -1% | 5% | -131* | -1% | -7
COc1ccc(N(CC(=O)NCCSCc2ccccc2Cl)S(C)(=O)=O)cc1Cl | -2% | -3% | -74* | 1% | -1
Cc1ccc(CN2CCN(Cc3cccc(-n4cccn4)c3)CC2CCO)cc1 (centres undefined) | -8% | 0% | -87* | -2% | -26
CCn1ncc(CN2CCC(n3nccc3NC(=O)c3ccccc3Cl)CC2)c1C | nt | 3% | -17 | nt | 63
Cc1cc(SCC(=O)N/N=C/c2ccc(O)c(O)c2O)c(C)cc1Br | 32µM* | -9% | 3 | -16% | 1
CC[C@]12CCCN3CCc4c(n(c5ccccc45)C(=O)C1)[C@@H]32 | nt | 8% | ? | 0% | 47
CN(C)CCN(C(=O)/C=C/c1cccs1)c1nc2ccc(Br)cc2s1 | -7% | -4% | -73* | -19% | -10
COc1ccc(CN(C)CC(=O)Nc2cc(OC)c([N+](=O)[O-])cc2C)c(OC)c1 | ? | 7% | -71* | -6% | -1
COc1c(C)cc(S(=O)(=O)N2CCOCC2)c(C)c1C | -11% | 8% | -172* | -1% | -4
Cc1nn(CC(=O)N2CCc3ccccc32)c(C)c1S(=O)(=O)NC(C)(C)C | nt | 4% | -21 | 0% | -283*
O=C(CN1CCN(Cc2ccccc2)CC1)N1CCCCCC1 | -14% | -4% | -83* | 9% | -2
O=C(Nc1ncc(Cc2ccc(SC(F)F)cc2)s1)c1ccc(OC(F)F)cc1 | -7% | 3% | -82* | -2% | 4
COc1ccc(S(=O)(=O)NCC(c2ccco2)S(=O)(=O)c2cccs2)cc1F (centres undefined) | -2% | 0% | nt | nt | nt
COC(=O)/C(=C1\OC(=O)C(c2ccccc2)C1=O)c1ccccc1 (centres undefined) | -12% | nt | nt | nt | nt
Cc1ccc(S(=O)(=O)N2CCN(C)CC2)c(C)c1N(C)S(=O)(=O)c1ccc(Cl)cc1 | -19% | 6% | -94* | 0% | -4
COc1cn(CC(=O)Nc2ccc(C)cc2)c(CN2CCCCC2)cc1=O | 0% | 4% | nt | nt | nt
O=C(CCCN1CCC(C(=O)c2ccc(F)cc2)CC1)c1ccc(F)cc1 | -3% | 1% | -103* | -2% | -74*
CC(NC(=O)c1cc2c(s1)CCCC2)C(C)(C)C (centres undefined) | ? | 5% | -35 | -4% | 4
CCOC(=O)c1nn(-c2ccc(Cl)cc2)c2nnc(Cc3ccc(C)cc3)c(=O)n12 | -12% | -2% | -88* | -3% | -6
Cc1cc(C)cc(C(=O)N(C)C2CCCN(Cc3ccccc3F)C2)c1 (centres undefined) | -7% | -8% | -4 | 5% | 0
O=C1CCc2cc(S(=O)(=O)NC(C(=O)N3CCN(c4ccccn4)CC3)c3ccccc3)ccc2N1 (centres undefined) | -13% | -5% | -8 | 36% | -117*
OC1CCN(CC(O)C(F)(F)F)CC1 (centres undefined) | 0% | 0% | -102* | -2% | 2
CC(=O)NCCC(=O)Nc1cc(S(=O)(=O)N2CCCCC2)ccc1Oc1ccccc1 | -4% | 7% | -17 | 7% | -71*
SMILES | Anesthetic bind | IDH1 R132H inh | KCNH2 3.1 inh | S-ASM inh | KCNH2 WT inh
Cc1ccccc1N=Nc1c(O)[nH]c2ccccc12 | nt | 7% | 23 | -1% | -5
CCOC(=O)C1CCC(CN(Cc2ccc(OC)cc2)S(=O)(=O)c2ccc(F)c(C(=O)Nc3ccc(C)c(C)c3)c2)CC1 (centres undefined) | 7% | -9% | nt | nt | nt
CCCn1c(=O)c2c(nc3n2CCCN3CCc2ccc(OC)c(OC)c2)n(C)c1=O | -11% | -2% | -1 | -1% | -9
CCCCCCCCc1nc(SC(C)C(=O)O)n[nH]1 (centres undefined) | -19% | -15% | -105* | 2% | -7
COC(=O)C1(CC(C)C)C=C2C(=C(c3ccccc3)C(=O)C2C)CN1 (centres undefined) | 1% | nt | nt | nt | nt
O=C(CN1CCN(Cc2ccccc2)CC1)N/N=C/C=C/c1ccco1 | 4% | 3% | 1 | -2% | 4
O=C(NCCC(=O)N1CCN(c2cccc(Cl)c2)CC1)c1ccc(Br)cc1 | nt | 9% | -75* | -12% | 8
Cn1cc(CN2CCN(Cc3ccccc3)CC2)c(-c2cccc(Cl)c2)n1 | -13% | 6% | -99* | 6% | 7
Cn1c(C(=O)N2CCCc3ccccc32)cc2sccc21 | 13µM* | 7% | 20 | -7% | 0
Cc1ccc(CNC(=O)CCc2nnc3n(C)c(=O)c4sccc4n23)cc1 | 5% | -5% | nt | nt | nt
CC(=O)Nc1ccc(NC(=O)/C=C/c2ccc3c(c2)OCO3)cc1 | -1% | 1% | -30 | 3% | 0
COc1ccc(C2C(=O)N(C3CCCCC3)CC(=O)N2CCc2ccc(C)cc2)cc1OC (centres undefined) | -12% | -16% | nt | nt | nt
COc1cccc(SCc2noc(C(=O)NCCCN3CCOCC3)c2C(=O)NCCCN2CCOCC2)c1 | nt | 11% | -98* | 3% | 0
COC(=O)C1=C[C@@H](C(=O)OC)[C@@H]2C3=C(C(=O)C2(C)C)[C@H](c2ccccc2)[C@@H]2C(=O)N(c4ccccc4)C(=O)[C@@H]2[C@@H]3C1 | -19% | nt | nt | nt | nt
C=CCC[C@H](Cc1ccc(F)cc1)C(=O)OC[C@@H](NC(=O)[C@@H](CC=C)CC(=O)N[C@@H](CO)Cc1ccccc1)C(C)(C)C | nt | 15% | -17 | -6% | -100*
CN(C)C(=O)COC(=O)c1cccnc1Nc1ccccc1F | -7% | 2% | 4 | -1% | -1
Cc1ccc(C(=O)N/C(=C\c2ccco2)C(=O)NCCCn2ccnc2)cc1C | 4% | 5% | -6 | -1% | -1
COc1ccc(N(CC(=O)NCCSCc2c(F)cccc2Cl)S(C)(=O)=O)cc1OC | -4% | 2% | -5 | 2% | 6
Clc1ccccc1CN1CCN(CCCc2ccccc2)CC1 | -1% | 7% | -78* | 8% | 17
COc1cc(NS(=O)(=O)c2ccc(NC(=S)NC(=O)/C=C/c3ccc(OC)c(OC)c3)cc2)ncn1 | -14% | ? | 13 | 40% | 9
CCc1ccccc1OCCCOc1ccc(OC)cc1 | -5% | 5% | -99* | -4% | -1
CCc1c(C)sc2c1CCN(Cc1ccc(F)cc1)C2c1ccccc1 (centres undefined) | -3% | 13% | nt | nt | nt
CN1CCN(C(=O)/C(=C/c2ccc(F)cc2)NC(=O)c2ccccc2)CC1 | 0% | 1% | -91* | 26% | -23
CCOC(=O)CN1C(=O)N[C@@H](c2ccccc2)[C@H](C(C)=O)[C@H]1C | nt | -1% | -82* | -1% | -12
CCOC(=O)c1cc(-c2ccc(C)cc2)n(CC(=O)NC2CCCCCC2)c1C | -2% | 0% | nt | nt | nt
CCc1ccc2[nH]c(C(=O)Nc3ccc(C)c(F)c3)cc2c1 | 1% | -13% | 14 | 11% | 1
